Compound activity from PubChem BioAssay.
FBPA coupling cs: inhibits coupling enzyme system, counter-screen for aldolase hits. coupling enzyme system counterscreen, AmpLite Red fluorescence. activity change, negative = inhibition, % at 58.2 µM, hits read low. hit rate 0.67% among 290,000. AID 2472; in the data active = activity change below about -30%
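Activity here indicates interference with the coupling reaction, not aldolase inhibition. Compounds at 57.5 uM final met coupling enzymes for 10 min at RT; substrate and AmpLite Red detection followed, with a 525/598 nm fluorescence read after 20 min.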
Tau fluor cs: counter-screen for tau fibril formation inhibitors; hit rate 0.93% among 280,000; Potency, µM (titrated, usually from 57.7 µM), without a hit: top-dose activity change, negative = decrease; tau K18 P301L Alexa594 fluorescence, heparin fibrillization; AID 1463; note: potency is the fitted concentration of half-maximal effect; nearly all actives have a fitted effect of over 55% in size
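Human K18 P301L tau (15 uM unlabeled plus 0.24 uM Alexa 594-labeled, final) in 100 mM sodium acetate pH 7 was mixed with compound and 20 uM heparin and incubated 6 hr at 37 C.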
Tau fibril ThT: tau fibrillization inhibition (ThT binding) | P10636 | recombinant tau K18 P301L (four-repeat tau fragment), heparin-induced fibrillization, ThT fluorescence | Potency, µM (top dose mostly 57.4 µM), for inactives: top-dose activity, negative = inhibition, usual class: inhibitors | hit rate 2.1% among 270,000 | AID 1460; note: potency is the fitted concentration of half-maximal effect; nearly all actives have a fitted effect of over 55% in size
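Heparin-induced fibrillization of the P301L-mutant K18 repeat-domain fragment of human tau was followed by ThT binding in quantitative high-throughput format.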
USP1-UAF1 inh: inhibitors of human USP1/UAF1 deubiquitinase; AID 743255; hit rate 0.23% among 390,000; recombinant USP1/UAF1, Ub-Rhodamine cleavage fluorescence; Potency, µM (series often up to 57.1 µM), inactives show at the top dose activity change, negative = inhibition, actives largely listed as inhibitors; O94782; note: potency is the fitted concentration of half-maximal effect; nearly all actives have a fitted effect of over 60% in size
Target sequence (O94782 whole entry, looked up): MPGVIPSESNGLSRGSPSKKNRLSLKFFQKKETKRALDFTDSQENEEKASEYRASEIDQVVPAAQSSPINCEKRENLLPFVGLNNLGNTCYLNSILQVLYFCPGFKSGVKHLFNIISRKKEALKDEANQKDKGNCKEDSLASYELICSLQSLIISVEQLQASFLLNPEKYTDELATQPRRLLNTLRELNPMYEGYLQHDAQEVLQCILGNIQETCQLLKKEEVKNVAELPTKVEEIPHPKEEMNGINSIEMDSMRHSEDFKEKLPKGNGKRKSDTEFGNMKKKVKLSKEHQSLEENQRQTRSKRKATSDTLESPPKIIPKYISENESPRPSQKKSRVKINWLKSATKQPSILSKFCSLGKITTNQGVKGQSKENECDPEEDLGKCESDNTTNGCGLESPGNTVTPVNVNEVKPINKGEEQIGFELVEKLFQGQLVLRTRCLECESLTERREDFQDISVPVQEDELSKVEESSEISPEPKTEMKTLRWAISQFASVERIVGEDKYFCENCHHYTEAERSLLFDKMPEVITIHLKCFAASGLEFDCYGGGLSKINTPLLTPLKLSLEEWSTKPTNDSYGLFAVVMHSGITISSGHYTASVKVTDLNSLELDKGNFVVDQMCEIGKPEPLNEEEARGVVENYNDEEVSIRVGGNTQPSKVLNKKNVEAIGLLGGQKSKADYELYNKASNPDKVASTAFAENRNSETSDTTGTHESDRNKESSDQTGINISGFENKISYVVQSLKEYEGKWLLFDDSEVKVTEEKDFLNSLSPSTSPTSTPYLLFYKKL
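Step one: compound is pinned into 1nM USP1/UAF1 in HEPES pH 7.8 buffer with TCEP. Step two: 15 min room-temperature incubation. Step three: Ub-Rho (150nM final) starts cleavage, tracked by fluorescence over six one-minute reads.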
Tau fibril FP: tau fibrillization inhibition (FP) | Potency, µM (titrated, usually from 57.7 µM), inactives show at the highest dose activity, negative = inhibition, most hits filed as inhibitors | K18 P301L tau heparin fibrillization, Alexa594 FP, 6 h | AID 1468 | hit rate 0.39% among 280,000 | P10636; note: potency is the fitted concentration of half-maximal effect; nearly all actives have a fitted effect of over 55% in size
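Read-out: fluorescence polarization of Alexa 594-labeled tau (0.24 uM), 555 nm excitation, 632 nm emission. Mixtures held 15 uM unlabeled K18 P301L, compound and 20 uM heparin, pH 7 acetate buffer, incubated 6 hr at 37 C.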
* = called active by the depositor; [ ] = remark or other dose. The list is not random: actives were taken first. Their share in the collection is about 2.3%. Unless noted, calls come from the whole dose curve; as a rule, active = well fitted curve in the direction sought with a large enough effect; inconclusive = small, poorly fitted or top-dose-only effect, or another doubt; inactive = no such curve, though single readings can be large; an effect the other way counts as inactive or inconclusive. % is set by controls: 0 for no effect and ±100 for the full control effect.

Results for CN1CCN(c2cc(N3CCc4ccccc4C3)c(F)cc2[N+](=O)[O-])CC1 ?
FBPA coupling cs: 2; Tau fluor cs: -27%; Tau fibril ThT: 13µM*; USP1-UAF1 inh: -25%; Tau fibril FP: -1%

How did O=C(CSc1cccc2cccnc12)N/N=C/c1ccc(O)cc1 do in these assays?
FBPA coupling cs: -18; Tau fluor cs: -7%; Tau fibril ThT: inconclusive; USP1-UAF1 inh: 0%; Tau fibril FP: 0%

Results for CCOC(=O)C1=C(C)N(c2ccc(OCC)cc2)C(=O)/C1=C\c1ccco1 ?
FBPA coupling cs: -2; Tau fluor cs: -22%; Tau fibril ThT: 14µM*; USP1-UAF1 inh: -7%; Tau fibril FP: inconclusive

Results for Cc1ccc(O)c(NC(=O)c2ccc(Br)c(S(=O)(=O)N3CCCCC3)c2)c1 ?
Tau fluor cs: 13µM*[quencher]; Tau fibril ThT: -12%; USP1-UAF1 inh: -3%; Tau fibril FP: -3%

What do the screens show for `C=CC[C@@H]1C=C[C@@H](O/N=C\C[C@@H]2C=C[C@H](OC(C)=O)[C@H](COC(C)=O)O2)[C@@H](CO)O1`?
FBPA coupling cs: 0; Tau fluor cs: 0%[11.6 µM]; Tau fibril ThT: -2%[11.5 µM]; Tau fibril FP: 5%[11.6 µM]

How did COc1ccccc1C1C([N+](=O)[O-])=CC([N+](=O)[O-])=CN1C (stereo not drawn) do in these assays?
FBPA coupling cs: -6; Tau fluor cs: -2%; Tau fibril ThT: inconclusive; USP1-UAF1 inh: -26%; Tau fibril FP: 6%

What do the screens show for `COC(=O)c1cc2oc(C)cc2n1Cc1ccccc1Cl`?
Tau fluor cs: -20%; Tau fibril ThT: inconclusive; USP1-UAF1 inh: -20%; Tau fibril FP: -15%

Results for Cc1cc(C)nc(NS(=O)(=O)c2ccc(Br)s2)c1 ?
FBPA coupling cs: -36*; Tau fluor cs: -10%; Tau fibril ThT: -3%; USP1-UAF1 inh: -22%; Tau fibril FP: -7%

How did CCCC(=O)Nc1ccc(C(=O)N/N=C/c2ccc([N+](=O)[O-])o2)cc1 do in these assays?
FBPA coupling cs: -2; Tau fluor cs: -21%; Tau fibril ThT: 8.9µM*; USP1-UAF1 inh: -19%; Tau fibril FP: -5%

What do the screens show for `N#Cc1c(N2CCCCC2)nc(N)c2c(N)nc3c(c12)CC(c1ccccc1)O3` (stereo not drawn)?
FBPA coupling cs: -11; Tau fluor cs: 11µM*[quencher]; Tau fibril ThT: inconclusive; USP1-UAF1 inh: -22%; Tau fibril FP: 15%

What do the screens show for `Cn1nc(-c2ccccc2)nc1-c1ccccc1`?
USP1-UAF1 inh: 15%

What do the screens show for `COc1ccc(N(C)C(=O)c2nc(-c3cccc(F)c3)n3c2CCCCC3)c(OC)c1`?
Tau fluor cs: 1%; Tau fibril ThT: 2%; USP1-UAF1 inh: -10%; Tau fibril FP: 10%

What do the screens show for `CCN(CC)S(=O)(=O)c1cc(C(=O)Nc2cccnc2)ccc1Cl`?
FBPA coupling cs: -3; Tau fluor cs: 1%; Tau fibril ThT: 0%; USP1-UAF1 inh: -4%; Tau fibril FP: 10%

What do the screens show for `O=C(CSc1ccccn1)Nc1ccc2c(c1)C(=O)c1ccccc1C2=O`?
FBPA coupling cs: 1; Tau fluor cs: inconclusive; Tau fibril ThT: -9%; USP1-UAF1 inh: 0%; Tau fibril FP: 10%

Results for O=C(Nc1ccc(C(F)(F)F)cc1)c1cc(S(=O)(=O)NCC2COc3ccccc3O2)ccc1F (stereo not drawn) ?
FBPA coupling cs: -3; Tau fluor cs: inconclusive; Tau fibril ThT: 7%; USP1-UAF1 inh: -12%; Tau fibril FP: 13µM*

What do the screens show for `CCOc1ccc2c(c1)-c1c(ssc1=S)C(C)(C)N2C(=O)CSC1=NCCS1`?
FBPA coupling cs: 1; Tau fluor cs: inconclusive; Tau fibril ThT: inconclusive; USP1-UAF1 inh: -4%; Tau fibril FP: 15%

How did O=C(c1ccccc1)[C@@H]1[C@@H](C(=O)c2ccc(F)cc2)[C@@]2(C(=O)Nc3ccccc32)[C@H]2c3ccccc3C=CN12 do in these assays?
FBPA coupling cs: -31*; Tau fluor cs: -20%; Tau fibril ThT: inconclusive; USP1-UAF1 inh: 28µM*; Tau fibril FP: -10%

Results for CC#CCN1c2ccccc2[C@]23C[C@@H](C(=O)OC)N(S(=O)(=O)CCCC)C2=NC(C(=O)OC)=C(C(=O)OC)[C@H]13 ?
FBPA coupling cs: 3; Tau fluor cs: -19%[11.6 µM]; Tau fibril ThT: inconclusive; Tau fibril FP: 5%[11.6 µM]

Results for COc1ccc(-n2c(SCC(=O)NC3CCCCC3)nc3c([nH]c4ccccc43)c2=O)cc1 ?
Tau fluor cs: -14%; Tau fibril ThT: 6%; USP1-UAF1 inh: -18%; Tau fibril FP: -5%

How did CC(=O)Nc1ccc(N=Cc2c(O)c(C(=O)Nc3ccccc3)cc3ccccc23)cc1 do in these assays?
FBPA coupling cs: -13; Tau fluor cs: -26%; Tau fibril ThT: 13µM*; USP1-UAF1 inh: -6%; Tau fibril FP: inconclusive

Results for O=C(NC1CCCC1)c1ccc2nc(-c3ccco3)c(-c3ccco3)nc2c1 ?
FBPA coupling cs: -30*; Tau fluor cs: -2%; Tau fibril ThT: -2%; USP1-UAF1 inh: -15%; Tau fibril FP: 2%

How did [O-]/C(=C(\C(=S)Nc1cccc2ccccc12)[n+]1cccc(CO)c1)c1ccc(Cl)s1 do in these assays?
FBPA coupling cs: -30; Tau fluor cs: inconclusive; Tau fibril ThT: 14µM*; USP1-UAF1 inh: -24%; Tau fibril FP: inconclusive

Results for COc1ccc(CCN(/C=C2\Sc3ccccc3C2=O)C(C)=O)cc1OC ?
FBPA coupling cs: 0; Tau fluor cs: -18%; Tau fibril ThT: inconclusive; USP1-UAF1 inh: -8%; Tau fibril FP: 6%

What do the screens show for `CCOc1cc(Cn2c(-c3ccc(O)c(OCC)c3)nc3ccccc32)ccc1O`?
Tau fluor cs: inconclusive; Tau fibril ThT: inconclusive; USP1-UAF1 inh: -6%; Tau fibril FP: -2%

What do the screens show for `COc1ccc2nc(N3CCCCC3)c(/C=C3\SC(=S)NC3=O)cc2c1`?
FBPA coupling cs: 6; Tau fluor cs: inconclusive; Tau fibril ThT: 14µM*; USP1-UAF1 inh: inconclusive; Tau fibril FP: -3%

How did COc1ccc(N=C2O/C(=C/c3sc(=S)n(CC4CCCO4)c3O)N=C2C#N)cc1 (stereo not drawn) do in these assays?
FBPA coupling cs: -8; Tau fluor cs: 13µM*[quencher]; Tau fibril ThT: 10µM*; USP1-UAF1 inh: -14%; Tau fibril FP: -12%

Results for COc1ccc(CCC(=O)OCC(=O)NC(=O)c2ccc(Cl)cc2)cc1 ?
USP1-UAF1 inh: -17%

How did CN=c1scc(-c2ccccc2F)n1/N=C/c1ccc(O)c(O)c1O do in these assays?
FBPA coupling cs: -47*; Tau fluor cs: 25µM*[quencher]; Tau fibril ThT: 14µM*; USP1-UAF1 inh: -14%; Tau fibril FP: inconclusive

What do the screens show for `CCCC(=O)OCCNc1cc(Sc2nc3ccccc3[nH]2)c2nonc2c1[N+](=O)[O-]`?
FBPA coupling cs: -13; Tau fluor cs: -28%; Tau fibril ThT: inconclusive; USP1-UAF1 inh: -9%; Tau fibril FP: -2%
